From PubChem BioAssay (EPA / NIEHS)
Activity calls are given as the source filed them. Rule for the calls: active = hit-call score of the fitted dose curve at least 0.9, where 1 is the maximum; inactive = score below 0.9.

What was measured:
[1] = ATG_CRE_CIS: Attagene CIS-FACTORIAL HepG2 Assay for human cAMP Responsive Element (CRE) binding protein 3 (AID 2282926); conditions: HepG2 CRE cis-reporter, Attagene multiplexed mRNA; actives raise or lower the signal
Procedure, shortened: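 Transfected HepG2 were treated for 24 hours, then RNA was extracted and reporter cDNA amplified with sequence-specific primers. Labelled fragments were separated by capillary electrophoresis, and the CRE signal was fitted bidirectionally with DMSO as baseline.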

[2] = biological target: CCAAT/enhancer-binding protein beta (Homo sapiens) (UniProt P17676); test: ATG_C_EBP_CIS: Attagene CIS-FACTORIAL HepG2 Assay for human CCAAT/Enhancer Binding Protein (C/EBP) beta (AID 2282927); conditions: HepG2 Attagene cis-factorial transcription factor reporter; actives raise or lower the signal
Procedure, shortened: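 Endogenous transcription factor activity in human liver HepG2 cells is inferred from induction of a CEBPB-linked reporter mRNA. Exposure lasts 24 h; activity is fitted in both directions relative to DMSO.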

[3] = ATG_CMV_CIS: Attagene CIS-FACTORIAL HepG2 Assay for human CMV (Internal Marker) (AID 2282928); conditions: HepG2 CMV promoter reporter, transcription factor profiling; actives raise or lower the signal;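 note: endpoint acts as a background internal control marker rather than a target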
Procedure, shortened: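 Cell system: HepG2, transiently transfected multiple reporter units under cis promoters. Exposure: 24 h. Detection: RT-PCR, FAM labeling, HpaI digestion, capillary electrophoresis. Analysis: bidirectional, DMSO baseline.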

[4] = ATG_DR4_LXR_CIS: Attagene CIS-FACTORIAL HepG2 Assay for human Liver X Receptor (LXR), DR4 submotif (AID 2282929); conditions: HepG2 Attagene DR4 cis-reporter, mRNA transcription; actives raise or lower the signal
Procedure, shortened: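 Readout: reporter transcript fluorescence after RT-PCR and capillary electrophoresis, fitted bidirectionally against DMSO controls. Human HepG2 liver cells carried transiently transfected multiplexed reporter constructs; endogenous transcription factor activity measured 24 h post-dosing.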

[5] = biological target: Aryl hydrocarbon receptor (Homo sapiens) (UniProt P35869); test: ATG_Ahr_CIS: Attagene CIS-FACTORIAL HepG2 Assay for human Aryl Hydrocarbon Receptor (Ahr) (AID 2282930); conditions: HepG2 AhR cis-factorial reporter transcription; actives raise or lower the signal
Procedure, shortened: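 Transient MRTU transfection of HepG2 → 24 h compound exposure → total RNA, oligo(dT) RT → PCR, 6-FAM extension, HpaI cut → CE fluorescence. DMSO = baseline; bidirectional curve fit.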

[6] = ATG_AP_1_CIS: Attagene CIS-FACTORIAL HepG2 Assay for human Activator Protein 1 (AP-1) (AID 2282931); conditions: HepG2 Attagene cis-factorial AP-1 reporter mRNA; actives raise or lower the signal
Procedure, shortened: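 Reporter transcripts were measured 24 h after dosing by RT-PCR and capillary electrophoresis of fluorescent fragments. Cells: HepG2 carrying transfected cis-regulated reporter constructs reading endogenous factor activity. Gain or loss fitted against DMSO.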

[7] = ATG_AP_2_CIS: Attagene CIS-FACTORIAL HepG2 Assay for human Activator Protein 2 (AP-2) (AID 2282932); conditions: HepG2 AP-2 cis-reporter, Attagene transcription factor profiling; actives raise or lower the signal
Procedure, shortened: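 HepG2, transient MRTU transfection, cis-regulated reporters; 24 h compound exposure; RNA isolated, RT-PCR, 6-FAM labelling, HpaI digest, CE fluorescence. DMSO = negative control/baseline, bidirectional fit.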

[8] = ATG_BRE_CIS: Attagene CIS-FACTORIAL HepG2 Assay for human Bone Morphogenetic Protein (BMP) Response Element (BRE) (AID 2282933); conditions: HepG2 BMP response element reporter, Attagene transcription factor profiling; actives raise or lower the signal
Procedure, shortened: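 A HepG2 multiplex reporter system measured inducible reporter mRNA 24 h post-dosing. Detection: RT-PCR, 6-FAM primer extension, HpaI digestion, capillary electrophoresis. Activity fitted bidirectionally relative to DMSO.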

[9] = biological target: Retinoic acid receptor alpha (Homo sapiens) (UniProt P10276); test: ATG_DR5_RAR_CIS: Attagene CIS-FACTORIAL HepG2 Assay for human Retinoic Acid Receptor Alpha (RARE), DR5 submotif (AID 2282934); conditions: HepG2 Attagene cis-factorial RARE DR5 reporter, mRNA; actives raise or lower the signal;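 for AC50: reporter responds to endogenous RAR alpha beta and gamma in HepG2 not RARA alone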
Procedure, shortened: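 Transient MRTU transfection of HepG2; 24 h compound treatment; TriZol RNA, oligo(dT) RT, PCR, FAM labelling, capillary electrophoresis. Bidirectional fit vs DMSO. Endogenous TF activity at DR5 RARE.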

[10] = biological target: Transcription factor E2F1 (Homo sapiens) (UniProt Q01094); test: ATG_E2F_CIS: Attagene CIS-FACTORIAL HepG2 Assay for human E2F Transcription Factor 1 (AID 2282935); conditions: HepG2 Attagene cis-reporter, E2F reporter RNA transcripts; actives raise or lower the signal
Procedure, shortened: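 Cis-element reporter mRNA induction in transiently transfected HepG2, 24 h exposure. Activity fitted in both directions relative to DMSO negative control.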

[11] = ATG_E_Box_CIS: Attagene CIS-FACTORIAL HepG2 Assay for human Enhancer Box (E-box) (AID 2282936); conditions: HepG2 E-box cis-reporter transcription, actives raise or lower the signal
Procedure, shortened: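 Cells: HepG2 (human liver), transient MRTU transfection. Exposure 24 h. RNA → oligo(dT) RT → PCR → 6-FAM label → HpaI → CE. Activity fitted both directions relative to DMSO.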

[12] = ATG_M_61_CIS: Attagene CIS-FACTORIAL HepG2 Assay for M61 Transcription Factor (Internal Marker) (AID 2282937); conditions: HepG2 Attagene CIS-FACTORIAL M61 internal marker reporter; actives raise or lower the signal
Procedure, shortened: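 Readout: fluorescent reporter mRNA fragments resolved by capillary electrophoresis after RT-PCR. Transiently transfected human HepG2 cells carried MRTU constructs reporting endogenous TF activity; 24 h chemical exposure; gain or loss of signal fitted relative to DMSO.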

[13] = ATG_EGR_CIS: Attagene CIS-FACTORIAL HepG2 Assay for human Early Growth Response 1 (EGR1) (AID 2282938); conditions: HepG2 Attagene CIS-FACTORIAL EGR reporter mRNA; actives raise or lower the signal
Procedure, shortened: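 Read-out: fluorescent reporter-mRNA fragments resolved by capillary electrophoresis after RT-PCR, 24 h post-dose in transiently transfected HepG2. Endogenous transcription-factor activity reported via cis-element-regulated reporter units; gain or loss fitted relative to DMSO.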

[14] = ATG_M_19_CIS: Attagene CIS-FACTORIAL HepG2 Assay for M19 Transcription Factor (Internal Marker) (AID 2282939); conditions: HepG2 Attagene CIS-FACTORIAL M19 internal marker reporter; actives raise or lower the signal
Procedure, shortened: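 Chemical-treated HepG2 (24 h) with MRTU constructs; reporter transcripts detected by fluorescent RT-PCR fragment analysis on capillary electrophoresis. Internal background marker, DMSO as baseline.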

[15] = ATG_Ets_CIS: Attagene CIS-FACTORIAL HepG2 Assay for human Erythroblast Transformation Specific (ETS) (AID 2282941); conditions: HepG2 ETS cis-reporter transcription, actives raise or lower the signal
Procedure, shortened: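 After transient cis-reporter transfection, HepG2 cells receive test chemical for 24 h. Reporter mRNA levels, measured by RT-PCR and capillary electrophoresis fluorescence, are analysed bidirectionally relative to the DMSO baseline.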

[16] = biological target: Hepatocyte nuclear factor 3-beta (Homo sapiens) (UniProt Q9Y261); test: ATG_FoxA2_CIS: Attagene CIS-FACTORIAL HepG2 Assay for human Forkhead box A2 (FOXA2) (AID 2282942); conditions: HepG2 cis-reporter transcription factor activity, 24 h; actives raise or lower the signal
Procedure, shortened: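 Readout: fluorescent reporter transcripts resolved by capillary electrophoresis after RT-PCR. Transiently transfected HepG2, 24 h compound exposure, endogenous TF activity at cis promoter elements. Gain or loss of signal fitted relative to DMSO.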

[17] = ATG_FoxO_CIS: Attagene CIS-FACTORIAL HepG2 Assay for human Forkhead box O (FoxO) (AID 2282943); conditions: HepG2 Attagene cis-reporter, FoxO element, mRNA; actives raise or lower the signal
Procedure, shortened: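 HepG2, transient MRTU transfection (cis element, endogenous TFs). Dose 24 h. TriZol RNA → oligo(dT) RT → PCR → 6-FAM primer extension → HpaI cut → CE. Gain/loss vs DMSO.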

[18] = ATG_GATA_CIS: Attagene CIS-FACTORIAL HepG2 Assay for human GATA Binding Protein (AID 2282944); conditions: HepG2 GATA cis-element reporter, Attagene multiplex mRNA; actives raise or lower the signal
Procedure, shortened: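 Transfected cis-reporter HepG2 cells were treated with chemicals for 24 hours. Total RNA was then converted to cDNA, amplified with reporter-specific primers and analysed by fluorescent capillary electrophoresis, using DMSO-treated wells as baseline.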

[19] = ATG_GLI_CIS: Attagene CIS-FACTORIAL HepG2 Assay for human Zinc Finger Protein GLI1 (AID 2282945); conditions: HepG2, Attagene cis-factorial reporter mRNA, GLI element; actives raise or lower the signal
Procedure, shortened: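 Bidirectional curve fits relative to DMSO, using reporter mRNA levels from RT-PCR plus capillary electrophoresis. Cells were HepG2 transiently carrying cis-regulated reporter constructs, harvested 24 h after dosing.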

Measured: AC50

Aryl hydrocarbon receptor (Homo sapiens), sequence (P35869 whole entry, looked up): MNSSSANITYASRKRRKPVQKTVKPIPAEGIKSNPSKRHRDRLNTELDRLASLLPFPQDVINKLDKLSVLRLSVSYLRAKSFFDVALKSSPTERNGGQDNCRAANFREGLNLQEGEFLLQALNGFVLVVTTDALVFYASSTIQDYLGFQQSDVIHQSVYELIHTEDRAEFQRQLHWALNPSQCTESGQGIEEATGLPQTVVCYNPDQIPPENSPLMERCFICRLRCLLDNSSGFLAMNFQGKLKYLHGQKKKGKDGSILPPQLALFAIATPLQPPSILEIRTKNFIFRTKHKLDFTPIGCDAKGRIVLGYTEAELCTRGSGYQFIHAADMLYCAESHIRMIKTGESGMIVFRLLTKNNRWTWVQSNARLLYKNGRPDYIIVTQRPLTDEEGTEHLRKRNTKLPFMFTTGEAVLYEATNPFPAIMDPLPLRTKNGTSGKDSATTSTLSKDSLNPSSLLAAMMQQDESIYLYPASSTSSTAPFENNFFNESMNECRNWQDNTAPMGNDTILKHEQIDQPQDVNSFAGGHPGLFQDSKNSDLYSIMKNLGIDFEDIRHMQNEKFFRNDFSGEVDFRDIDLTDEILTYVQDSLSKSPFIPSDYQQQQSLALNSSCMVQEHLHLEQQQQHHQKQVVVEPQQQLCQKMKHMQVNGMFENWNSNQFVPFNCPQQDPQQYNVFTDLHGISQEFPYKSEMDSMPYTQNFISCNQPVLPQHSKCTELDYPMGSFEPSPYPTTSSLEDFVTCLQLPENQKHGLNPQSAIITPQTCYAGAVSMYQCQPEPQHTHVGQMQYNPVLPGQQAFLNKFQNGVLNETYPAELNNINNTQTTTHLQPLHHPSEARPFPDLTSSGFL
Retinoic acid receptor alpha (Homo sapiens), sequence (P10276 whole entry, looked up): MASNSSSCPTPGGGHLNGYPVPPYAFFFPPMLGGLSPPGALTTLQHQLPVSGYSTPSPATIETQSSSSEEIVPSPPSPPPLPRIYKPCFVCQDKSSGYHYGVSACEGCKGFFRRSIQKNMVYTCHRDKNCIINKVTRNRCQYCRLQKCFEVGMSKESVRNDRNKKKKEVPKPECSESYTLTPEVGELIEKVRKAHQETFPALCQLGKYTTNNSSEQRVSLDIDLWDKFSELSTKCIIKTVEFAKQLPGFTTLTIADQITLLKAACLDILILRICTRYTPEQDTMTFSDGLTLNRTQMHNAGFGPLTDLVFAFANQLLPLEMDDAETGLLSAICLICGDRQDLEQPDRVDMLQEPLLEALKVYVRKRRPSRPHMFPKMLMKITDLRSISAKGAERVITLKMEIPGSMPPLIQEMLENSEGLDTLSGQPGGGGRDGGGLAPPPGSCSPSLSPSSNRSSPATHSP
CCAAT/enhancer-binding protein beta (Homo sapiens), sequence (P17676 whole entry, looked up): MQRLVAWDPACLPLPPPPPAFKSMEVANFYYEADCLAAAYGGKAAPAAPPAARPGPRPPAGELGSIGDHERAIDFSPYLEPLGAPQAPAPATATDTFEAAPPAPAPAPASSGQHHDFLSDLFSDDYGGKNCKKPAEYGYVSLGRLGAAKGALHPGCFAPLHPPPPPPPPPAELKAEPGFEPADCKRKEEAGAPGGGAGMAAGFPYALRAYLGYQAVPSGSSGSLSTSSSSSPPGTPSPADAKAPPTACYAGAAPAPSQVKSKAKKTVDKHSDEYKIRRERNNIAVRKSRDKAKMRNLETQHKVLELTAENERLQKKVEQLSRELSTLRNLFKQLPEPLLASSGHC
Hepatocyte nuclear factor 3-beta (Homo sapiens), sequence (Q9Y261 whole entry, looked up): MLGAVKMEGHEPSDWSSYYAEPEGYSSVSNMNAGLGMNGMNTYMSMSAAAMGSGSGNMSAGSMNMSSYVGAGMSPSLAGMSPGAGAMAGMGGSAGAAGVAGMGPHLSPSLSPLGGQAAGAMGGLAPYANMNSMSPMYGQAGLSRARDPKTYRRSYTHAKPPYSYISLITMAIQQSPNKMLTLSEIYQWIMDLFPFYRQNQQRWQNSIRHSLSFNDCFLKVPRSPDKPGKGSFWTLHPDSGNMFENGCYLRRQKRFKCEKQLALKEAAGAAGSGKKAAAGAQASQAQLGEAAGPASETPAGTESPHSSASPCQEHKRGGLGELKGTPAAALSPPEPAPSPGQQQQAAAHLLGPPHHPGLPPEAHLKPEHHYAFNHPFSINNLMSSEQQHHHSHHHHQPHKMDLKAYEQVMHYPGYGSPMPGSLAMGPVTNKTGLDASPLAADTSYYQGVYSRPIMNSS
Transcription factor E2F1 (Homo sapiens), sequence (Q01094 whole entry, looked up): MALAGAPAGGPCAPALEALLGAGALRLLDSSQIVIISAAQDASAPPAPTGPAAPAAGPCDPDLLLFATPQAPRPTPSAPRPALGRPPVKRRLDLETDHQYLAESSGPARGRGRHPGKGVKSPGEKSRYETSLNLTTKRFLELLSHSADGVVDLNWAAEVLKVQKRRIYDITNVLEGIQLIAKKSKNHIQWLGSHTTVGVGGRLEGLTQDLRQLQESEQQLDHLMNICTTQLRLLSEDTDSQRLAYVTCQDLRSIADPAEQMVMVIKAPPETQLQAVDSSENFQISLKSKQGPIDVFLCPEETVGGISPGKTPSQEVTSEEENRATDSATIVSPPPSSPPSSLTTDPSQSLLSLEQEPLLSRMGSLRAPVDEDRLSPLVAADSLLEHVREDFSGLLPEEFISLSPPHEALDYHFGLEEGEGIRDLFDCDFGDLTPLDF

CC1=NNC(=O)N(/N=C/c2cccnc2)C1
inactive: all assays above

CCOP(=S)(Oc1cnc(C(C)(C)C)nc1)OC(C)C (centres undefined)
active: [2] 2.22 µM | [3] 50 µM | [4] 12.9 µM | [6] 62.2 µM | [8] 50 µM | [9] 12 µM | [11] 27 µM | [13] 19.3 µM | [19] 50 µM
inactive: [1] | [5] | [7] | [12] | [14] | [15] | [16] | [17] | [18]

CC(C)N(C(=O)SCC(Cl)=C(Cl)Cl)C(C)C
active: [1] 15.6 µM | [2] 10.8 µM | [9] 29.1 µM
not listed: [5] | [10]
inactive: all other assays above

CCCOCC(=Nc1ccc(Cl)cc1C(F)(F)F)n1ccnc1
active: [3] 7 µM | [4] 1.39 µM | [9] 0.295 µM
not listed: [10]
inactive: all other assays above

COc1cc(OC)nc(Sc2cccc(Cl)c2C(=O)O)n1
not listed: [5] | [9] | [10]
inactive: all other assays above

Cc1nn(-c2cc(NS(C)(=O)=O)c(Cl)cc2Cl)c(=O)n1C(F)F
not listed: [9]
inactive: all other assays above

CCCOc1nn(C(=O)NS(=O)(=O)c2ccccc2C(=O)OC)c(=O)n1C
not listed: [10]
inactive: all other assays above
